The structures appear in SMILES notation.

The assay in a line: calcein-AM signal in unstimulated myeloma cells – cell-based, calcein-AM fluorescence, 48 h, PK04 Diversity Set, profiling panel (AID 1166).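 Also: cells grown under basal conditions without added stimulus; test concentration not given here.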 As to conditions: RPMI8226 myeloma viability, higher = more signal.
`CC(=O)n1cc(C(O)C2C=CC3C(=O)N(Cc4ccccc4)C(=O)C3N2n2cnnc2)c2ccccc21` (stereo unspecified): the z-score is 0.125.

Take `COc1cc2c(cc1OC)CN(C(=O)[C@H]1[C@@H]3C(=O)O[C@@H](c4ccccc4)[C@@H](c4ccccc4)N3[C@@H](c3ccc(OCCO)cc3)[C@]13C(=O)Nc1ccc(C#CC4(O)CCCCCC4)cc13)CC2`: the z-score is 0.0846. `O=c1cccc(-c2ccc(C(F)(F)F)cc2)o1`: the z-score is -1.02. For `COc1ccc(C(O)C2C=CC3C(=O)N(Cc4ccccc4)C(=O)C3N2n2cnnc2)c2ccccc12` (stereo unspecified), the z-score was -1.34. Consider `CC(C)(C)OC(=O)CC[C@]1(C(=O)NCCN2CCOCC2)N=C(c2ccc(OCCCO)cc2)O[C@H]1c1ccccc1N=[N+]=[N-]`, for which the z-score is -0.711. Consider `C=CC[C@H](OC(=O)Nc1ccc(OC)cc1)c1ccc(O)c2ccccc12`, for which the z-score is -4.26. Turning to `COC(=O)[C@@]1(Cc2ccc(OC)cc2)[C@H]2c3cc(C(=O)N4CCCC4)n(CCc4cc5ccccc5[nH]4)c3C[C@H]2CN1C(=O)c1ccccc1`, the z-score is -1.84. Take `COc1ccc(CCNC(=O)[C@@]2(Sc3ccc(C)cc3)CC(=O)N(Cc3cc(C(F)(F)F)cc(C(F)(F)F)c3)[C@@H]2c2ccc(CO)cc2I)cc1`: the z-score is -1.96.

`COc1ccc(C(O)C2C=CC3C(=O)N(C)C(=O)C3N2N2CCCCC2)cc1` (stereo unspecified): the z-score is -0.0882.

As to `COc1ccc([Si](C)(C)[C@@H]2[C@@H](CC(=O)N3CCC[C@H]3CO)O[C@]3(C(=O)N(Cc4ccc(N5C(=O)c6cccc7cccc5c67)cc4)c4ccccc43)[C@H]2C)cc1`, the z-score is -4.35. For the molecule `O=C1c2ccccc2[C@@]2(Cc3ccccc3N(C3CC3)C2=O)[C@H](c2ccc(CO)cc2)N1C1CCCCC1`, the z-score is -2.4.

(Values after PubChem BioAssay.)
